In PubChem BioAssay:
Values without a mark were called inactive. Active and inactive are the calls of the source.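 Rule for the calls: active = viability at or under a set limit in both replicates, limit being median viability minus 3 SD (cut at about 48% in these data, passing the limit was not always enough); inconclusive = at or under the limit in just one replicate; inactive = at or above the limit in both replicates.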

Assay: H69AR cell proliferation blockers – human, duplicate replicates, primary screen (AID 580);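 note: 100% = mean luminescence of untreated wells and 0% = no signal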
Details: H69AR lung tumor cells viability, ATP luminescence, 72 h; at 10 µM; hits give low values

Row | SMILES | viability
1 | CC1/C(=N/O)C(CN(C)C)C2CC1C2(C)C (stereo not given) | 108%
2 | O=C(Nc1cccc(F)c1)c1ccc2c(c1)OCO2 | 97.1%
3 | COc1ccccc1N=Cc1nc(-c2ccccc2)oc1OC(C)=O | 63.1%
4 | CC(=O)Nc1ccc(S(=O)(=O)NCc2cn3c(C)csc3n2)cc1 | 102%
5 | O=C(c1ccccc1Br)N1CCN(c2ccccc2)CC1 | 102%
6 | COc1cccc(OC)c1C(=O)Nc1ccc(CN2CCCCC2)cc1 | 89.4%
7 | O=C(Cn1nnc(-c2ccccc2)n1)Nc1ccccc1N1CCOCC1 | 93.3%
8 | CCCCSc1cc(C)nc2ncnn12 | 99.7%
9 | COCCn1c(C)cc(C(=O)COC(=O)CCN2C(=O)c3ccccc3C2=O)c1C | 96.6%
10 | Cc1cc(=O)n(CC(C)C)c(O)c1C#N | 104%
11 | Cc1nc2cc(Cl)ccc2n1CCO | 92%
12 | CCCN1CCN(C(=O)Cn2c(=O)oc3cc(S(=O)(=O)NCc4ccccc4)ccc32)CC1 | 95.3%
13 | COc1ccc2cc(C#N)c(SCC(=O)N3CCCC3)nc2c1 | 70.2%
14 | CCn1c(=O)cc(OCC(=O)NC2CCCCC2)c2ccccc21 | 87%
15 | CC(C(=O)Nc1ccccc1-c1ccccc1)N1CCN(C(=O)c2ccco2)CC1 (stereo not given) | 74.1%
16 | Cc1c(C(=O)NCc2cccnc2)sc2ncn(CC(=O)N3CCCCC3C)c(=O)c12 (stereo not given) | 97%
17 | O=C(c1cn(-c2ccccc2)nc1-c1cccs1)N1CCN(c2ccccn2)CC1 | 45.1% (active)
18 | CCOc1ccc2[nH]c(=O)c(C(c3nnnn3Cc3ccco3)N3CCC(C)CC3)cc2c1 (stereo not given) | 85.7%
19 | c1ccc(-c2nnc(-c3ccco3)n2-c2ccccc2)cc1 | 88.1%
20 | N#Cc1ccccc1NC(=O)CSc1nnc(-c2ccccc2)n1-c1ccccc1 | 30.3% (active)

Row | SMILES | viability
21 | Cc1ccc(-n2cnnn2)c2cccnc12 | 101%
22 | Cc1ccc(-c2[nH]nc3c2C(c2ccc(OC(=O)N4CCOCC4)cc2)C(C#N)=C(N)O3)cc1 (stereo not given) | 85.5%
23 | CC(C)=CC(=O)N1CCCc2ccccc21 | 98.4%
24 | CCOC(=O)c1cc2n(n1)C(C(F)(F)C(F)(F)F)CC(C)N2 (stereo not given) | 97.3%
25 | c1ccc(-c2ccccc2OCCn2cncn2)cc1 | 99.8%
26 | CC(C)Cn1c(N)c(C(=O)COC(=O)c2ccc3c(c2)OCCO3)c(=O)n(C)c1=O | 91.8%
27 | COc1ccc(Cn2c(CCCO)nc3ccccc32)cc1OC | 102%
28 | CN(C)C(=O)N1CCCC(C(=O)NCc2ccccc2)C1 (stereo not given) | 87.8%
29 | O=C(CN1C(=O)c2cccc3cccc1c23)N1CCN(c2ccccc2)CC1 | 113%
30 | CC(C)(C)OC(=O)NCCc1nnc(SCC(=O)c2ccc(Cl)cc2)o1 | 105%
31 | CCOC(=O)N1CCN(c2c(N3CCN(c4ccccc4OC)CC3)c(=O)c2=O)CC1 | 84.2%
32 | Cn1c(=O)c2ncn(CC(=O)NCCOc3ccc(C(C)(C)C)cc3)c2n(C)c1=O | 76.2%
33 | COc1ccc(-c2cc(C(=O)NCc3ccc(Cl)cc3)no2)cc1OC | 100%
34 | CCOC(=O)c1ccc(NC(=O)CCNc2c(N3CCCC3)c(=O)c2=O)cc1 | 98.3%
35 | CCOC(=O)CSc1nnc(CCc2nc3ccccc3[nH]2)n1C | 102%
36 | CCOc1ccc(-c2nnn(CCC(=O)O)n2)cc1OC | 102%
37 | CCCCNC(=O)CN(C1CCCCC1)S(C)(=O)=O | 103%
38 | CCOCCCNC(=O)C1CCC(=O)N1CCc1ccccc1 (stereo not given) | 98.3%
39 | OC(COc1ccc2ccccc2c1)CN1CCOCC1 (stereo not given) | 81.5%
40 | COc1ccccc1CN1C(=O)CCC1(C)C(=O)NC1CCCCCC1 (stereo not given) | 98.1%
